Screening data as filed in PubChem BioAssay.
Compounds with a hit are over-represented: about 1.2% of the library has one in this group of screens.
p-CIP stab down: compounds decreasing mouse p/CIP protein stability | F442A p/CIP-EGFP cells, EGFP fluorescence, 16 h | decrease of EGFP signal, % at 10 µM | Q05BA5 | 290,000 tested, 0.01% active;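 active = EGFP signal decrease of at least 30% at 10 µM or well 3 SD below plate mean, unless failing retest; inactive = the rest, including hits failing retest or dose response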
VLA-4 inh: inhibition in a human VLA-4 binding assay | AID 2557 | 330,000 tested, 0.2% active | VLA-4 expressing cells, ligand binding flow cytometry | P13612 | inhibition, % (about 7 µM as worked out from the volumes in the protocol); in the data active = inhibition above about 50%
Target sequence (P13612 whole entry, looked up): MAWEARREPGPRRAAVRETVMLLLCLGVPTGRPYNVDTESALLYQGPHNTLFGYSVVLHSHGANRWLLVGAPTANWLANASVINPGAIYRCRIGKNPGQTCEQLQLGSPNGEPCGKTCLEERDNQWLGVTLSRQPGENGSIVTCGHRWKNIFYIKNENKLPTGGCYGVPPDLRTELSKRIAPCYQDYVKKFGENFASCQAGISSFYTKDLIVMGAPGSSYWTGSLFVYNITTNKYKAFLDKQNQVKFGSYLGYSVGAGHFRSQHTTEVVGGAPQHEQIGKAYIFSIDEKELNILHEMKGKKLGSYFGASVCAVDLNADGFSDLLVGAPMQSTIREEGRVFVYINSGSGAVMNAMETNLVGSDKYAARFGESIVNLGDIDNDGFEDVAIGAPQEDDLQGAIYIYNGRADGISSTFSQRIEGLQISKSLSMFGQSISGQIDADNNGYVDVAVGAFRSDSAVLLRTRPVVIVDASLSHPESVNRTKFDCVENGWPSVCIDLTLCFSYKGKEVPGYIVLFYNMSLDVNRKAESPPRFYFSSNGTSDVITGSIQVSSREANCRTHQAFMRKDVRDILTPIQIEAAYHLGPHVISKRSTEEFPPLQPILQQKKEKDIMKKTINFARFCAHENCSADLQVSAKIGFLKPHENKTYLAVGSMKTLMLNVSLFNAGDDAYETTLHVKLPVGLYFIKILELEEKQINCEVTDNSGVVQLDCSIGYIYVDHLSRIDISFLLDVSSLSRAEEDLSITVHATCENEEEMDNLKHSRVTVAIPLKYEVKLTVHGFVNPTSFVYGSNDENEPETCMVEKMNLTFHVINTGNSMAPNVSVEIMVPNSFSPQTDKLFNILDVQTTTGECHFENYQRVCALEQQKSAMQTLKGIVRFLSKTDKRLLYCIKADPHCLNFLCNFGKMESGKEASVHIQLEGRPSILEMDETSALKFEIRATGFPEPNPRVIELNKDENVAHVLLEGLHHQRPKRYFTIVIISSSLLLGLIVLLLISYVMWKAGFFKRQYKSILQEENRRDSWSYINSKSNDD
GASC-1 inh: blocks human GASC-1 demethylase activity | GST-JMJD2C(1-420) H3K9me3 demethylation, DELFIA europium | inhibition, % at 2.35 µM | 330,000 tested, 0.069% active | Q9H3R0;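 active = more than half of a compound's replicate wells show inhibition beyond 50%, single wells judged on their own value; inconclusive = some, but no more than half, of replicates pass 50% inhibition; inactive = no replicate passes 50% inhibition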;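 also: signal counts dimethyl H3K9 product captured on neutravidin plate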
GPR7 antagonist: blocks human GPR7 receptor signaling; inhibition, % at 4.4 µM; GPR7-expressing cells, fluorescence antagonist assay; 290,000 tested, 1.1% active; AID 1861; in the data active = inhibition above about 16%, passing the limit was not always enough;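 also: cells stimulated with the agonist NPW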
GPR7 antag cf: confirmation of human GPR7 antagonists | GPR7-expressing cells, calcium fluorescence antagonist mode | inhibition, % at 4.4 µM | shares compounds with GPR7 antagonist | 2,400 tested, 52% active; in the data active = inhibition above about 24%;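 also: stimulated with the GPR7 agonist NPW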
MCHR1 antag: MCHR1 (human) antagonism in GPR7 counter-screen | 2,400 tested, 62% active | inhibition, % at 4.4 µM | MCHR1-expressing cells, fluorescence antagonist assay | shares compounds with GPR7 antagonist | AID 2148; in the data active = inhibition above about 22%
Of the large screens only hits and unclear results are named; the others gave an inactive call (follow-up assays come after a bar, where shown); ! = not active in a repeat.

O=C(NC(NC(=S)Nc1c(Cl)cccc1Cl)C(Cl)(Cl)Cl)OCc1ccccc1 (stereo not drawn)	GPR7 antagonist 27 | GPR7 antag cf 26 | MCHR1 antag 44
Cc1ccc(C(=O)Nc2nncs2)cc1S(=O)(=O)N1CCOCC1	none
O=C(Nc1cccc(Cl)c1)Nc1cccc(Cl)c1	GPR7 antagonist 21 | GPR7 antag cf 46 | MCHR1 antag 64
Cc1n[nH]c(C)c1N1C(=O)c2cccc3c(N4CCCCCC4)ccc(c23)C1=O	GPR7 antagonist 52 | GPR7 antag cf 41 | MCHR1 antag 56
COc1cc2c(cc1OC)C(C)N(C(=O)CCc1c[nH]c3ccccc13)CC2 (stereo not drawn)	none
Nc1nonc1C(=O)NCCNCc1ccccc1OCc1ccccc1F	GPR7 antagonist 29 | GPR7 antag cf 36 | MCHR1 antag 33
O=c1c2ccccc2n(CC(O)CN2CCOCC2)c2ccccc12 (stereo not drawn)	GPR7 antagonist 42 | GPR7 antag cf inactive | MCHR1 antag inactive
O=C(CN(CCc1ccccc1)Cc1ccccc1)Oc1ccccc1P(=O)(O)O	none
Cc1cc(SCc2ccc([N+](=O)[O-])cc2)nc(=O)[nH]1	GPR7 antagonist 26 | GPR7 antag cf inactive | MCHR1 antag inactive
O=C(Nc1ccccc1)Nc1cc(Cl)cc(Cl)c1	GPR7 antagonist 38 | GPR7 antag cf 38 | MCHR1 antag 60
OC1CCCCC1	none (no result: p-CIP stab down, GPR7 antagonist)
N/N=C(/Cc1nc2ccccc2[nH]1)c1ccc([N+](=O)[O-])cc1	GPR7 antagonist 36 | GPR7 antag cf inactive | MCHR1 antag inactive
COc1ccc(CC(=O)N2CCNC2=O)cc1	GPR7 antagonist 30 | GPR7 antag cf inactive | MCHR1 antag inactive
Cn1c(SCC(=O)Nc2nccs2)nnc1-c1ccncc1	none
CC(=O)Nc1ccc(S(=O)(=O)Nc2nc3cc4c(cc3nc2Cl)OCCO4)cc1	none
CCn1c(SCc2ccccc2)nnc1-c1ccc(S(=O)(=O)N2CCCCC2)cc1	GPR7 antagonist 33 | GPR7 antag cf inactive | MCHR1 antag 33
O=S(=O)(Nc1ccc(Cl)c(Cl)c1)N1CCOCC1	none
CCCCCCCCCCCCCCCCn1cc[n+](C)c1	GPR7 antagonist 31.2! | GPR7 antag cf 94.3 | MCHR1 antag 99.1
Cc1nc2ccc([N+](=O)[O-])cc2c(=O)n1Cc1cccc(Br)c1	GPR7 antagonist 47 | GPR7 antag cf 32 | MCHR1 antag 35
O=C1C(Cl)=C(Nc2ccccc2)C(=O)c2ccccc21	none
O=S(=O)(c1ccc(F)c(F)c1)N1CCN(CCc2ccccc2)CC1	none
CCN1/C(=C/c2ccc3cc(C)ccc3[n+]2CC)Sc2cc(C)c(C)cc21	GPR7 antagonist 28.4 (no result: VLA-4 inh, GASC-1 inh) | GPR7 antag cf 29.7 | MCHR1 antag inactive
COc1ccc(-c2cc(C)no2)cc1S(=O)(=O)N1CCOc2ccccc21	GPR7 antagonist 23 | GPR7 antag cf inactive | MCHR1 antag inactive
Cc1ccc(CN2C(=O)c3ccccc3Sc3ccc(C(=O)NCCCN4CCOCC4)cc32)cc1	GPR7 antagonist 29 | GPR7 antag cf 40 | MCHR1 antag inactive
CCCc1noc2c1/C(=N\O)CC(c1ccccc1)C2 (stereo not drawn)	GPR7 antagonist 22.9 | GPR7 antag cf 41.0 | MCHR1 antag 22.8
COc1ccccc1/C=C/C(=O)NNC(=O)c1cccs1	GPR7 antagonist 30.0 | GPR7 antag cf inactive | MCHR1 antag inactive
Nn1c(SCC(=O)N2CCCC2=O)nnc1-c1cccs1	none (no result: p-CIP stab down, GPR7 antagonist)
CC(C)CCNC(=O)NC(=O)CN1C(=O)NC2(CCCCC2)C1=O	GPR7 antagonist 23.8 | GPR7 antag cf inactive | MCHR1 antag inactive
Cc1cccc(NC(=O)COC(=O)CCc2c[nH]c3ccccc23)c1	none (no result: p-CIP stab down, GASC-1 inh, GPR7 antagonist)
COc1ccc(-c2nnn(CC(=O)NCc3ccc4c(c3)OCO4)n2)cc1OC	GPR7 antagonist 22.3 | GPR7 antag cf inactive | MCHR1 antag inactive
COC(=O)c1cccc(NC(=O)Nc2ccc(Cl)cc2)c1	none
COc1ccc2c(c1)C(=O)N(c1ccccc1)C(=O)C2	GPR7 antagonist 28 | GPR7 antag cf inactive | MCHR1 antag inactive
O=C1C2CC=CCC2C(=O)N1c1ccc(NCCc2ccc(O)cc2)c([N+](=O)[O-])c1 (stereo not drawn)	GPR7 antagonist 31 | GPR7 antag cf 28 | MCHR1 antag 55
Cc1nc(NCCO)c(C#N)c2c1COC(C)(C)C2	GPR7 antagonist 26 | GPR7 antag cf inactive | MCHR1 antag inactive
FC(F)Sc1ccc(NC(=S)NCc2ccccc2)cc1	GPR7 antagonist 46 | GPR7 antag cf 37 | MCHR1 antag 51
O=C(CCC(=O)N(CC(=O)NC1CCCCC1)c1ccc(F)cc1)Nc1ccccn1	none
COc1cccc(N2CCc3c(C)nc4ccc(Cl)cc4c32)c1	GPR7 antagonist 35.6 | GPR7 antag cf 33.4 | MCHR1 antag 33.8
Cc1cccc(NC(=O)C2C3C=CC4(O3)C2C(=O)N(CCCN2CCCC2)C4C(=O)NC2CCCC(C)C2C)c1 (stereo not drawn)	none
Cc1ccc(CC(=O)Nc2ccncc2)cc1	GPR7 antagonist 33 | GPR7 antag cf inactive | MCHR1 antag 40
CCn1ncc(S(=O)(=O)Nc2cc(Cl)ccc2C)c1C	none
O=C(COC(=O)/C=C/c1ccco1)NCc1ccccc1	GPR7 antagonist 27.0 | GPR7 antag cf inactive | MCHR1 antag inactive
COc1ccc2[nH]cc(CCNC(=O)COc3cc(C)cc4oc(=O)cc(C)c34)c2c1	none
Cn1c2ccc(F)cc2c2ncn(Cc3ccco3)c(=O)c21	none (no result: VLA-4 inh)
Cc1cc(N2CCOCC2)nc(NCc2ccccc2)n1	GPR7 antagonist 23.0 | GPR7 antag cf 60.5 | MCHR1 antag 71.7
O=C(Nc1ccccc1)Nc1cccc2ccccc12	GPR7 antagonist 37 | GPR7 antag cf inactive | MCHR1 antag 22
O=C(CCn1c(=S)oc2ccccc21)Nc1cc([N+](=O)[O-])ccc1F	none
c1cc2c(cc1C1CCCCC1)c1c3n2CCCNC3CCC1 (stereo not drawn)	none
O=C(NCCC1=CCCCC1)c1coc(=O)c(Br)c1	GPR7 antagonist 33 | GPR7 antag cf inactive | MCHR1 antag 24
CC(C(=O)Nc1ccc(C(N)=O)cc1)N1C(=O)c2ccccc2S1(=O)=O (stereo not drawn)	none (no result: p-CIP stab down, GPR7 antagonist)
CCC(C)(C(=O)NC1CCCC1)N(Cc1ccco1)C(=O)c1ccc2c(c1)OCO2 (stereo not drawn)	GPR7 antagonist 31 | GPR7 antag cf 37 | MCHR1 antag inactive
Cc1ccc(NC(=O)c2cc(S(=O)(=O)N3CCCCC3)ccc2N2CCOCC2)cc1F	none
CCOCCCNC(=O)C(Cc1ccccc1)NS(=O)(=O)c1ccc2c(c1)c(=O)n(C)c(=O)n2C (stereo not drawn)	none
CC(=O)Oc1ccc(Cl)cc1/C=C/c1cc(OC(C)=O)c2ccccc2n1	none
COc1ccc(F)c(CN2CCC(CO)(Cc3cccc(C(F)(F)F)c3)CC2)c1	none
